# Measured values from PubChem BioAssay AID1063 (University of Pittsburgh Molecular Library Screening Center, 2008).
# Among all 200,000 compounds or so, about 18,000 (9%) were called active. Only a selection was taken, and actives are over-represented in it overall. A number with no mark means an inactive call. Cut-off read from the data, not from the text of the source: active = inhibition above about 50%; inactive = the rest.
# Assay: Leishmania major promastigote growth inhibition, primary screen (AID 1063);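 note: promastigotes grown with compound for 44 hours at 28 °C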
# Conditions: Leishmania major promastigotes, resazurin fluorescence viability; at 10 µM; hits give high values
row,SMILES,inhibition
1,COc1ccc(N2C(=O)/C(=C\c3ccco3)N=C2SCC(N)=O)cc1Cl,51.5% (active)
2,COc1cccc(NC(=S)NCc2ccccn2)c1,-4.83%
3,O=C(Nc1cccc2ccccc12)N1CCN(Cc2ccc3c(c2)OCO3)CC1,24.5%
4,CCOc1ccc(CCNC(=O)C2=C(C)C(=O)OC23CCC(C)CC3)cc1OCC (stereo not given),5.17%
5,CCc1nnc(NC(=O)CSc2nc(SC)ns2)s1,-6.1%
6,Cc1ccc(C(=O)OC2CCCN(C)C2)cc1 (stereo not given),-6.05%
7,COc1ccc(/C=C/C(=O)Nc2ccc3c(c2)OCCO3)cc1OC,13.8%
8,OCC1(Cc2ccccc2)CCN(Cc2cc3ccccc3o2)CC1,84.5% (active)
9,COc1cc([N+](=O)[O-])ccc1NC(=S)N1CCN(c2ccccn2)CC1,-4.39%
10,CCn1c(CNc2ccc(OC)cc2)nnc1SCC(=O)c1ccc(OC)cc1,70.5% (active)
11,CCNC(=S)Nc1cccc(Cl)c1C,-6.44%
12,c1ccc(C2=Nc3cccc4cccc(c34)N2)cc1,19.1%
13,CC(=O)C1=C(O)C(=O)N(c2cccnc2)C1c1ccc([N+](=O)[O-])cc1 (stereo not given),-4.89%
14,Cc1cc(CNC(=O)c2cccc([N+](=O)[O-])c2)c2ccccc2n1,9.74%
15,CN(C)c1nccc(NCc2ccccc2)c1C#N,-3.1%
16,COc1cccc(CNn2cn[nH]c2=S)c1OCc1ccccc1,15.9%
17,COc1ccc(Br)cc1/C=N/NC(=O)c1cccc(S(=O)(=O)N2CCOCC2)c1,14.1%
18,Cc1sc2ncnc(Sc3nc4ccccc4s3)c2c1C,7.91%
19,Cc1[nH]n(-c2ccc(Cl)cc2)c(=O)c1/C=N/n1c(C)nc2ccccc2c1=O,-14.5%
20,CCC(=O)c1ccc(OCC(O)Cn2nc(C)c(C(C)=O)c2C)cc1 (stereo not given),-1.66%
21,Cc1noc(C)c1CSCC(=O)Nc1nc2ccc(Oc3ccccc3)cc2s1,2.23%
22,COc1cc(OC)c(C(=O)N2CCCC2)cc1OC,-1.38%
23,COc1ccc(-c2ccc(CCC(=O)O)n2NC(=O)c2ccc(C(C)(C)C)cc2)cc1,-4.23%
24,Cc1ccc(C(=O)OCc2nc(N)nc(Nc3ccccc3C)n2)cc1,53.7% (active)

row,SMILES,inhibition
1,Cc1ccsc1C1C(C#N)=C(N)OC2=C1C(=O)CC(C)C2 (stereo not given),5.83%
2,COc1ccc(/C=C/CN2CCN(Cc3ccc(C)cc3)C(CCO)C2)cc1 (stereo not given),67.4% (active)
3,Cc1ccc(NC(=O)c2oc3ccccc3c2C)c([N+](=O)[O-])c1,-2.37%
4,Cn1cc(CN2CCCCC2c2ccccn2)c(-c2ccc3c(c2)OCCO3)n1 (stereo not given),-2.73%
5,CN1CCN(/N=C2/C(=O)Nc3ccc([N+](=O)[O-])cc32)CC1,-2.49%
6,COc1ccc(C(=O)OCC(=O)NCC2CCCO2)cc1[N+](=O)[O-] (stereo not given),-1.01%
7,Cc1cccc(C)c1NC(=O)CSc1nnc(-c2ccccc2)n1Cc1ccc2c(c1)OCO2,53.4% (active)
8,Cc1noc(C)c1/C=N/Nc1ccc2ccccc2n1,56.6% (active)
9,O=C(O)/C=C\C(=O)Nc1ccc(OCc2ccccc2)cc1,-4.77%
10,COc1cc(OC)cc(-c2nnc(SCC(=O)Nc3ccc(C(=O)O)cc3)s2)c1,-10.5%
11,Nc1c(NCCc2ccccc2)c2ccccc2oc1=O,-2.7%
12,Cc1ccc(C(=O)N2CCN(C3CCCCC3)CC2)s1,-10.8%
13,CCOC(=O)C1C(c2ccc(Cl)cc2)NC(=S)NC1(O)C(F)(F)F (stereo not given),-2.87%
14,Cc1ccnc(Nc2nc3ccccc3s2)n1,11.8%
15,Clc1cccc(-c2nc(NCC3CCCO3)c3ccccc3n2)c1 (stereo not given),76.4% (active)
16,CCCCCc1nnc(NC(=O)c2ccc(=O)n(C)n2)s1,1.57%
17,CN(C)C(=O)c1cccn(Cc2cccc(C(F)(F)F)c2)c1=O,-8.4%
18,Cc1ccc(N(CC(O)CN2CCCC2)S(=O)(=O)c2ccccc2)cc1 (stereo not given),60.2% (active)
19,Cc1c(NC(=S)NC(=O)CCc2ccccc2)c(=O)n(-c2ccccc2)n1C,-2.93%
20,CC(=O)Nc1ccc(S(=O)(=O)N2CCN(CCCOc3cc(C)ccc3C)CC2)cc1,72.8% (active)
21,COc1ccc(C)cc1NC(=O)C(OC(=O)c1cccc(S(=O)(=O)N(C)c2ccccc2)c1)c1ccccc1 (stereo not given),97.6% (active)
22,COc1ccc(CCNC(=O)COC(=O)/C=C/c2cccs2)cc1OC,4.8%
23,COc1ccc(-n2cc(CN(C)Cc3n[nH]c(=O)[nH]3)c(-c3cccc(F)c3)n2)cc1,2.9%
24,COc1ccc(-c2nn3c(-c4ccccc4)nnc3s2)cc1OC,3.79%

row,SMILES,inhibition
1,COc1ccc(-c2nnc(SCC(=O)c3ccc4c(c3)OCCO4)o2)cc1,-4.95%
2,O=C(c1ccc(S(=O)(=O)c2ccccc2)cc1)N1CCCCCC1,55.1% (active)
3,O=[N+]([O-])c1cccc(S(=O)(=O)N2CCCCCC2)c1,36.7%
4,O=C(c1ccccc1)c1ccc(OCC(O)CN2CCCC2)cc1 (stereo not given),31.6%
5,CCOc1ccc(C(C)=O)cc1CSc1nnc(-c2ccncc2)n1CCOC,2.51%
6,Cc1ccc(O)c(CCc2ccccc2)n1,87.9% (active)
7,Cc1ccc(NC(=S)NCc2ccccc2Cl)c(C)c1,22.1%
8,COc1cc(CN2CCNC(=O)C2CC(=O)NCCc2ncccc2C)cc(OC)c1 (stereo not given),-4.29%
9,CCc1ccc2ncc(C(=O)c3ccccc3)c(N3CCOCC3)c2c1,10.5%
10,COC(=O)c1ccc(CSc2nc3ccccc3c(=O)n2-c2cccc(OC)c2)o1,46.8%
11,COC(=O)C1=C(N)Oc2c(oc(CO)cc2=O)C1c1c(F)cccc1Cl (stereo not given),10.5%
12,COc1cccc(N2CC(C(=O)Nc3c(C)cccc3C)CC2=O)c1 (stereo not given),2.01%
13,CC(=O)NC(CC(=O)O)c1ccc(F)cc1 (stereo not given),-5.31%
14,CCOc1ccc(C(=O)Nc2nccs2)cc1[N+](=O)[O-],48.5%
15,CCCCC(NC(=O)c1cccc(Br)c1)C(=O)O (stereo not given),21.1%
16,CC1(C)CC(=O)C(CC(=O)N2CCC(Cc3ccccc3)CC2)C(=O)C1,-0.44%
17,CC(C)n1c(O)c(N=Nc2ccccn2)c2ccccc21,56.6% (active)
18,CCCCCCCC1(C)NC(=O)N(CC(=O)Nc2cc(C)on2)C1=O (stereo not given),20.5%
19,CC(CNC(=O)c1ccc(N)cc1)NC(=O)c1ccc(N)cc1 (stereo not given),-1.57%
20,COc1ccc(C2=NN(c3nc4ccccc4s3)C(=O)C2)cc1,-7.22%
21,Cc1cccc(N2Cc3ccccc3C2=NC(=O)c2ccc(Cl)nc2)c1,4.02%
22,CCN(CC)C(=O)C(=O)Nc1cccc(Br)c1,-4.3%
23,O=C(N/N=C/c1ccccc1O)/C(=C/c1ccccc1)CCO,97.6% (active)
24,COCCN(C(=O)c1ccccc1F)c1c(N)n(Cc2ccccc2)c(=O)[nH]c1=O,-1.31%

row,SMILES,inhibition
1,O=C(O)CCC(=O)Nc1nc2ccc([N+](=O)[O-])cc2s1,-7.18%
2,CC(=O)c1ccc(NC(=S)N(Cc2ccccc2)C(C)C2CC2)cc1 (stereo not given),11.1%
3,Cc1cccc(N(C(=O)Cc2cccs2)C(C(=O)NCc2ccco2)c2ccncc2)c1 (stereo not given),6.9%
4,CC(=O)c1ccc(N2CCN(CC(=O)Nc3ccccc3N3CCOCC3)CC2)cc1,12.9%
5,Cc1ccc(-n2c(C)cc(C(=O)CN3C(=O)C(=O)N(C4CCCC4)C3=O)c2C)cc1,-5.85%
6,COCCn1c(-c2ccc(OC)c(OC)c2)nc2ccccc21,11.3%
7,CCc1c(O)cc2n(c1=O)-c1ccccc1C2(C)C,51.1% (active)
8,Cc1c(C(=O)Nc2ccccc2)sc2nc3n(c(=O)c12)CCCCC3,61.8% (active)
9,Cc1nc(Nc2ccc(S(=O)(=O)N3CCCC3)cc2)c2nnn(Cc3ccccc3)c2n1,0.17%
10,Cc1cccc(C(=O)N2CCc3c([nH]c4ccccc34)C2CC(C)C)n1 (stereo not given),31.8%
11,O=C(NCCN1CCOCC1)Nc1cccc(Cl)c1,-0.08%
12,CC(Sc1nncn1C)C(=O)Nc1cc(C(F)(F)F)ccc1N1CCOCC1 (stereo not given),-8.57%
13,Cc1ccc(-c2csc(NC(=O)Cn3[nH]c(=O)c4ccccc4c3=O)n2)cc1,5.27%
14,Cn1c(N)c(C(=O)COC(=O)/C=C/c2ccc(OC(F)F)cc2)c(=O)n(C)c1=O,-9.55%
15,CCOc1ccc(Nc2nc(Cl)nc(N3CCN(c4ccc(OC)cc4)CC3)n2)cc1,53% (active)
16,CN(C)S(=O)(=O)c1cc(NC(=O)CN2C(=O)NC3(CCCc4ccccc43)C2=O)ccc1Cl (stereo not given),57.4% (active)
17,CCCNCc1cc(OCC)c(OCC(=O)Nc2ccccc2)cc1Br,33.5%
18,COc1ccc(-n2nnnc2SCC(=O)NCc2cccs2)cc1,-3.26%
19,COc1ccc(/C=C(/NC(=O)c2ccc(C)cc2)c2nc3ccccc3[nH]2)cc1OC,16.1%
20,O=C(Nc1ccc2c(c1)CCC2)c1cccc(S(=O)(=O)Nc2ccccc2Cl)c1,95.5% (active)
21,COc1ccccc1CCNC(=O)CSc1nnc2ccc(-c3cccnc3)nn12,1.51%
22,COc1cc(OC)cc(C(=O)NCC(=O)OCc2csc(-c3ccccc3)n2)c1,34.9%
23,NC1=NC2(CCCCC2)N(c2ccc(F)cc2F)C(N)=N1,-5.15%
